Experimental data reported in PubChem BioAssay (Tox21).
Results filed as inconclusive are left out. The source made the active and inactive calls. Unless noted, calls come from the whole dose curve; as a rule, active = well fitted curve in the direction sought with a large enough effect in the repeat runs; inconclusive = weak or mixed curves; inactive = no such curve, though single readings can be large; an effect the other way counts as inactive or inconclusive. Positions of bridges follow the written chain, without caps; N, C: chain ends. Non-standard residues stand in square brackets, D forms with d. Residues, ends and D or L forms follow the SMILES beside them. hArg = N=C(N)NCCCC[C@H](N)C(=O)O; Mpa = O=C(O)CCS

Assays:
[1] = A CellTox Green Cytotoxicity Assay to monitor cytotoxicity in HEK293 cells - 16 hour (AID 1224888); note: nearly all actives have a fitted effect of over 35% in size; note: potency is the fitted concentration of half-maximal effect
Procedure, shortened: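 Read-out: fluorescence of a cell-impermeant cyanine dye staining DNA of dead cells, proportional to cytotoxicity. HEK293, 600 cells/well with reagent, compound (23 nL DMSO) added after 5 h; reads at 0, 8, 16, 24, 32, 40 h.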

[2] = qHTS RealTime-Glo MT Cell Viability Assay in HepG2 cells - 0 hour (AID 1224889); note: nearly all actives have a fitted effect of over 50% in size
Procedure, shortened: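 HepG2 cells were seeded at 600 cells/well together with NanoLuc luciferase and a cell-permeant prosubstrate, preincubated 5 h at 37 C/5% CO2, then pin-dosed with compounds in DMSO. Nonlytic luminescence from viable cells was read at each time point.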

[3] = A CellTox Green Cytotoxicity Assay to monitor cytotoxicity in HepG2 cells - 8 hour (AID 1224890); note: nearly all actives have a fitted effect of over 45% in size; note: potency is the fitted concentration of half-maximal effect
Procedure, shortened: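 HepG2, 600 cells/well premixed w/ CellTox Green; 5 h settle, 37 C/5% CO2; pintool cpd add (DMSO); 37 C, 40 h; fluorescence read at 0, 8, 16, 24, 32, 40 h.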

[4] = qHTS assay to identify small molecule antagonists of the estrogen receptor alpha (ER-alpha) signaling pathway using the BG1 cell line in the presence of 0.1 nM 17-beta-estradiol - cell viability counter screen (AID 1259241); note: nearly all actives have a fitted effect of over 40% in size
Procedure, shortened: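 CellTiter-Fluor read (30 min, 37C) on ER-alpha/ERE-luc VM7Luc4E2 cells; 22 hr compound treatment; agonist 0.1 nM E2 final; same-well multiplex.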

[5] = target: Androgen receptor (Homo sapiens) (UniProt P10275); experiment: qHTS assay to identify small molecule antagonists of the androgen receptor (AR) signaling pathway using the MDA cell line in the presence of 0.5 nM R1881 (AID 1259243); note: nearly all actives have a fitted effect of over 50% in size
Androgen receptor (Homo sapiens), sequence (P10275 whole entry, looked up): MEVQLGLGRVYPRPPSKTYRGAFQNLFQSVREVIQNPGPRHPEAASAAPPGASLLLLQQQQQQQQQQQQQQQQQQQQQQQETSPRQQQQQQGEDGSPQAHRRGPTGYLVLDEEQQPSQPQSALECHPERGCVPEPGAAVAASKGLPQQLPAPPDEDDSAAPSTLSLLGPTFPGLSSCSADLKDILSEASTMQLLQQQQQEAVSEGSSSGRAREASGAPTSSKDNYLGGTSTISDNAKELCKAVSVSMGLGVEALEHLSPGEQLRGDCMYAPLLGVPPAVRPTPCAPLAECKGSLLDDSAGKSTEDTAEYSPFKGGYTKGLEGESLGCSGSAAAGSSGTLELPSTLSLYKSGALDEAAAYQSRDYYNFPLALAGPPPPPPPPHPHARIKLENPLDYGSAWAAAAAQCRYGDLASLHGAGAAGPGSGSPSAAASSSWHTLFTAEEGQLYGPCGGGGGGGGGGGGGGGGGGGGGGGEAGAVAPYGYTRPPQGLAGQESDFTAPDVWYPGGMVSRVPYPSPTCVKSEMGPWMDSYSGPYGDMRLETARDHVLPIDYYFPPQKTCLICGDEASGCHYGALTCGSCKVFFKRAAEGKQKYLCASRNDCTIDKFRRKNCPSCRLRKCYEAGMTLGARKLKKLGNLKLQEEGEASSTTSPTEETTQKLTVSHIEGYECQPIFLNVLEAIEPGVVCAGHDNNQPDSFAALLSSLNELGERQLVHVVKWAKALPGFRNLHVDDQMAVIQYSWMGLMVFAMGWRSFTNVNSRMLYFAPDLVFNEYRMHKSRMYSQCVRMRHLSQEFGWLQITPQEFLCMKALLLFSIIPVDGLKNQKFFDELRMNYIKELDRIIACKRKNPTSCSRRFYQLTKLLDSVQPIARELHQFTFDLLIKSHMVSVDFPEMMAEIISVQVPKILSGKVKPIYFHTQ
Procedure, shortened: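 MDA-kb2, MMTV-luc (AR/GR elements); 3,000 cells/well; cpd + 0.5 nM R1881 final; 16 hr 37C, 0% CO2; ONE-Glo 30 min RT; luminescence.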

[6] = target: Estrogen receptor (Homo sapiens) (UniProt P03372); experiment: qHTS assay to identify small molecule antagonists of the estrogen receptor alpha (ER-alpha) signaling pathway using the BG1 cell line in the presence of 0.1 nM 17-beta-estradiol (AID 1259244); note: nearly all actives have a fitted effect of over 50% in size
Estrogen receptor (Homo sapiens), sequence (P03372 whole entry, looked up): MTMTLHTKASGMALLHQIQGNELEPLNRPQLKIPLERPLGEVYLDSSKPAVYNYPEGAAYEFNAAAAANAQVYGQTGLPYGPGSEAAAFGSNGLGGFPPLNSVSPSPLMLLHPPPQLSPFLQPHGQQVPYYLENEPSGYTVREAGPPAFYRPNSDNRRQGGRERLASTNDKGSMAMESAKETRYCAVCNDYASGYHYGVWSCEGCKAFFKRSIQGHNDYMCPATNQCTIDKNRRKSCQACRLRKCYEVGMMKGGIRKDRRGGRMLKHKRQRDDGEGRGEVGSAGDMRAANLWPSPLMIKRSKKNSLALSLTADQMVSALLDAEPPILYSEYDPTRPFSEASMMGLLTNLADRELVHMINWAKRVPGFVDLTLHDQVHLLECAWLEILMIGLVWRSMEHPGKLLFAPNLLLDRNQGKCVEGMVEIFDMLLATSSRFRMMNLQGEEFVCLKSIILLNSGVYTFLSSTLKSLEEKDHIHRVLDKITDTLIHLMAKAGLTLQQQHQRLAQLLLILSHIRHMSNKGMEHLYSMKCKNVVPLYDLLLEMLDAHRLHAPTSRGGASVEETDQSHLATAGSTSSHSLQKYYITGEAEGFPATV
Procedure, shortened: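 Luminescence after ONE-Glo (30 min, room temperature) measured ERE-luciferase activity in VM7Luc4E2 cells treated 22 h with compound and 0.1 nM final 17beta-estradiol as stimulator.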

[7] = qHTS assay to identify small molecule HDAC inhibitors (AID 1259364); note: potency is the fitted concentration of half-maximal effect;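 note: wild-type HCT-116 cells with endogenous class I/II HDAC activity; nearly all actives have a fitted effect of over 45% in size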
Procedure, shortened: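 HCT-116 (wild type), 1,500 cells/well, overnight; compound 2 hr 37C 5% CO2; HDAC-Glo I/II reagent 30 min RT; luminescence readout.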

[8] = qHTS assay to identify small molecule HDAC inhibitors - cell viability counter screen (AID 1259365); note: series mostly up to about 92 µM; nearly all actives have a fitted effect of over 50% in size
Procedure, shortened: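 To flag cytotoxic hits, 1,500 wild-type HCT-116 cells per well, plated the day before, receive test compounds for 2hr at 37 C before CellTiter-Glo reagent and a luminescence read.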

[9] = qHTS assay to identify small molecule agonists of the sonic hedgehog signaling (Shh) pathway - cell viability counter screen (AID 1259366); note: nearly all actives have a fitted effect of over 50% in size
Procedure, shortened: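 Fluorescence from CellTiter-Fluor reports live cells in this counter screen. NIH/3T3-derived Gli1-Luc reporter cells receive test compounds for 24hr at 37C; reagent goes in at 23hr.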

[10] = qHTS assay to identify small molecule antagonists of the sonic hedgehog signaling (Shh) pathway - cell viability counter screen (AID 1259367); note: nearly all actives have a fitted effect of over 55% in size
Procedure, shortened: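 Tox21 library chemicals were tested on a Gli1-Luc NIH/3T3 clone (2,000 cells/well) stimulated by conditioned medium; viability was quantified as fluorescence from CellTiter-Fluor reagent added at 23 hr.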

[11] = qHTS assay to identify small molecule agonists of the sonic hedgehog signaling (Shh) pathway (AID 1259368; calls by dose curve;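 note: NIH/3T3-derived 3T3Gli1-Luc cells carrying a stable Gli1-driven firefly luciferase reporter; series mostly up to about 92 µM; nearly all actives have a fitted effect of over 15% in size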)
Procedure, shortened: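 Read-out: firefly luciferase luminescence from a Gli1 response element reporter stably integrated in NIH/3T3-derived 3T3Gli1-Luc cells, measured 30 min at room temperature after reagent addition. Compound exposure lasted 24 hr at 37 C, 5% CO2.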

[12] = qHTS assay to identify small molecule antagonists of the sonic hedgehog signaling (Shh) pathway (AID 1259369; calls by dose curve; note: nearly all actives have a fitted effect of over 45% in size)
Procedure, shortened: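 Luminescence readout: firefly Luc under Gli1 response element in 3T3Gli1-Luc cells (NIH/3T3 clone). Antagonist mode, stimulation by conditioned medium; compound exposure 24hr at 37 C, 5% CO2.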

[13] = target: Estrogen receptor beta (Homo sapiens) (UniProt Q92731); experiment: qHTS assay to identify small molecule agonists of the estrogen receptor beta (ER-beta) signaling pathway (AID 1259377; active = well fitted activation curve with a large enough effect in the signal ratio in the repeat runs, not every such curve was filed as active; the % refers to the signal ratio)
Estrogen receptor beta (Homo sapiens), sequence (Q92731 whole entry, looked up): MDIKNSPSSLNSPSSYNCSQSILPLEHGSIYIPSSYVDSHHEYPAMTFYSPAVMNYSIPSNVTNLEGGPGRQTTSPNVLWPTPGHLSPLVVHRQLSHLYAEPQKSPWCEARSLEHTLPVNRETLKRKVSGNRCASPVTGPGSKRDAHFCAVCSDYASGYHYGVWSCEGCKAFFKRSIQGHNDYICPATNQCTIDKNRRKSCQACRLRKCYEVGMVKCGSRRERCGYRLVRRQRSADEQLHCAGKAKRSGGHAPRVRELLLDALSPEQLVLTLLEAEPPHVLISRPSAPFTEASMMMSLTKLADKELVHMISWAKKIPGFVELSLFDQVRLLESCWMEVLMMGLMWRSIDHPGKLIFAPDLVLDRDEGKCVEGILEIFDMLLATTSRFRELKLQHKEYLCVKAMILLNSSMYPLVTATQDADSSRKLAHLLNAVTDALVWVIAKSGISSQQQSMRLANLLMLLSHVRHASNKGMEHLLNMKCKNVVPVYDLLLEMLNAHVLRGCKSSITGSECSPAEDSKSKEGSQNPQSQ
Procedure, shortened: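 Screening used GripTite ER-beta-UAS-bla cells held in 2% charcoal-stripped FBS medium. After overnight (16 hr) compound incubation at 37C, beta-lactamase activity was detected with a FRET substrate by fluorescence.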

[14] = target: Estrogen receptor beta (Homo sapiens) (UniProt Q92731); experiment: qHTS assay to identify small molecule antagonists of the estrogen receptor beta (ER-beta) signaling pathway (AID 1259378; active = well fitted inhibition curve with a large enough effect in the signal ratio in the repeat runs, not every such curve was filed as active; the % refers to the signal ratio)
Procedure, shortened: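 ER-beta-UAS-bla HEK293T cells in 2% charcoal-stripped FBS medium treated with compound plus 1nM final 17-beta-estradiol for 16 hr at 37C. Beta-lactamase reporter read by FRET substrate fluorescence after 2 hours at room temperature.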

[15] = qHTS assay to identify small molecule agonists of the androgen receptor (AR) signaling pathway in the presence of an antagonist - cell viability counter screen (AID 1259379);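 note: MDA-kb2 human breast cancer cells carrying an MMTV luciferase reporter; series mostly up to about 92 µM; nearly all actives have a fitted effect of over 25% in size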
Procedure, shortened: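 Viability counter screen: CellTiter-Fluor fluorescence, measured in the same wells as the luciferase read-out. MDA-kb2 cells, 3,000/well, with nilutamide at 3.0uM final and compounds at 15 concentrations, 16 hr at 37C, 0% CO2.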

[16] = qHTS assay to identify small molecule agonists of the estrogen receptor beta (ER-beta) signaling pathway - cell viability counter screen (AID 1259380); note: nearly all actives have a fitted effect of over 30% in size
Procedure, shortened: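 Luminescence read-out (CellTiter-Glo, 30 min, room temp) taken in the same wells as the beta-lactamase reporter assay; ER-beta-UAS-bla HEK293T cells exposed to DMSO-dissolved compounds for 16 hr at 37C in 2% charcoal-stripped FBS medium.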

[17] = target: Androgen receptor (Homo sapiens) (UniProt P10275); experiment: qHTS assay to identify small molecule agonists of the androgen receptor (AR) signaling pathway in the presence of an antagonist (AID 1259381; calls by dose curve; note: nearly all actives have a fitted effect of over 15% in size)
Procedure, shortened: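 Luciferase read-out (ONE-Glo, 30min room temperature) in MDA-kb2 MMTV-reporter cells; agonist mode run in presence of AR antagonist nilutamide, 3.0uM final. Compounds tested as 15-point series, 16hr exposure at 37C, 0% CO2.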

[18] = qHTS assay to identify small molecule antagonists of the androgen receptor (AR) signaling pathway using the MDA cell line in the presence of 0.5 nM R1881 - cell viability counter screen (AID 1259242); note: nearly all actives have a fitted effect of over 45% in size
Procedure, shortened: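 Live-cell protease fluorescence, CellTiter-Fluor, 30 min at 37C. Cells: MDA-kb2, 3,000/well, preincubated 5 hr. Compounds plus 0.5 nM R1881 final, 16 hr, 37C, 0% CO2.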

[19] = qHTS assay to identify small molecule antagonists of the estrogen receptor beta (ER-beta) signaling pathway - cell viability counter screen (AID 1259382); note: series mostly up to about 92 µM; nearly all actives have a fitted effect of over 55% in size
Procedure, shortened: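 Luminescent ATP read-out (CellTiter-Glo, 30 min, RT) taken in the same wells as the bla reporter assay. HEK293T ER-beta-UAS-bla cells in 2% charcoal-stripped FBS were exposed to compounds with 1nM E2 for 16 hr at 37C.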

[20] = qHTS assay to identify small molecule phospholipidosis (PLD) inducers (AID 1259344; active = well fitted curve in the direction sought with a large enough effect; an effect the other way counts as inactive or inconclusive)
Procedure, shortened: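 Image-based: LipidTOX Red pit count/intensity per well and per cell; HepG2, 24 h compound at 37 C, PFA fixation, Hoechst counterstain.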

Measured: Potency

CC(=O)OC1CCCCC1C(C)(C)C (configuration not stated)
not listed: [18] | [19] | [20]
inactive: all other assays above

Cc1ccnc(N)c1
not listed: [5] | [6] | [8] | [10] | [11] | [17] | [19] | [20]
inactive: all other assays above

CC(C)[C@H]1CC[C@H](C)C[C@@H]1O
not listed: [6] | [12] | [18] | [20]
inactive: all other assays above

O=C1CCC(=O)N1Cl
not listed: [5] | [11] | [17] | [18] | [19] | [20]
inactive: all other assays above

C/C=C(\C)C(=O)OCCc1ccccc1
active: [7] 27.3 µM
not listed: [5] | [6] | [8] | [13] | [14] | [17] | [20]
inactive: all other assays above

O=Cc1cc2ccccc2o1
inactive: [1] | [2] | [3] | [4] | [18] | [7] | [8] | [11] | [12] | [15] | [16]

Cc1c(NC(=O)c2cccnc2)c(=O)n(-c2ccccc2)n1C
not listed: [5] | [11] | [13] | [14] | [15] | [17] | [18]
inactive: all other assays above

CCCCCCCCCOC(=O)CCCCC(=O)OCCCCCCC
active: [1] 27.5 µM | [3] 38.9 µM
inactive: [2] | [4] | [18] | [7] | [8] | [9] | [10] | [11] | [12] | [15]

CC(=O)O[Si](C)(OC(C)=O)OC(C)=O
not listed: [5] | [6] | [17] | [20]
inactive: all other assays above

O=C(O)CONC(=O)c1ccccc1
not listed: [5] | [6] | [7] | [13] | [14] | [17] | [20]
inactive: all other assays above

CC(O)COC(C)(C)C (configuration not stated)
not listed: [5] | [6] | [13] | [14] | [17] | [20]
inactive: all other assays above

CCNC(=O)NCc1cccc(Cl)c1
not listed: [4] | [5] | [13] | [14] | [16] | [17]
inactive: all other assays above

NC(=O)[C@@H]1CSSCCC(=O)N[C@@H](CCCCN=C(N)N)C(=O)NCC(=O)N[C@@H](CC(=O)O)C(=O)N[C@@H](Cc2c[nH]c3ccccc23)C(=O)N2CCC[C@H]2C(=O)N1 ([Mpa][hArg]GDWPC-NH2; disulfide 1-7)
not listed: [4] | [5] | [8] | [13] | [14] | [17]
inactive: all other assays above

CC(C)OC(=O)CCC(=O)OC(C)C
not listed: [5] | [6] | [7] | [12] | [17] | [18] | [20]
inactive: all other assays above

Fc1ccccc1
not listed: [5] | [9] | [13] | [14] | [16] | [17] | [18] | [20]
inactive: all other assays above

COC(=O)c1cc(Cl)cc(Cl)c1
not listed: [4] | [7] | [20]
inactive: all other assays above

CCCSSCCC
not listed: [4] | [5] | [17] | [20]
inactive: all other assays above
